According to publication PMC4336329 (PLoS ONE, 2015):
The whole screen tested about 310,000 compounds, of which about 2,200 (0.71%) showed an effect of 50% or more. Effects have a minus sign here. Many of the other results were omitted from the sample, so strong results are more common in it than they were.

target: human ether-à-go-go-related gene (hERG) potassium channel (human, UniProt Q12809); assay: primary screen, population patch clamp on CHO cells stably expressing hERG; higher = less effect of the substance
Sequence (Q12809 whole entry, looked up): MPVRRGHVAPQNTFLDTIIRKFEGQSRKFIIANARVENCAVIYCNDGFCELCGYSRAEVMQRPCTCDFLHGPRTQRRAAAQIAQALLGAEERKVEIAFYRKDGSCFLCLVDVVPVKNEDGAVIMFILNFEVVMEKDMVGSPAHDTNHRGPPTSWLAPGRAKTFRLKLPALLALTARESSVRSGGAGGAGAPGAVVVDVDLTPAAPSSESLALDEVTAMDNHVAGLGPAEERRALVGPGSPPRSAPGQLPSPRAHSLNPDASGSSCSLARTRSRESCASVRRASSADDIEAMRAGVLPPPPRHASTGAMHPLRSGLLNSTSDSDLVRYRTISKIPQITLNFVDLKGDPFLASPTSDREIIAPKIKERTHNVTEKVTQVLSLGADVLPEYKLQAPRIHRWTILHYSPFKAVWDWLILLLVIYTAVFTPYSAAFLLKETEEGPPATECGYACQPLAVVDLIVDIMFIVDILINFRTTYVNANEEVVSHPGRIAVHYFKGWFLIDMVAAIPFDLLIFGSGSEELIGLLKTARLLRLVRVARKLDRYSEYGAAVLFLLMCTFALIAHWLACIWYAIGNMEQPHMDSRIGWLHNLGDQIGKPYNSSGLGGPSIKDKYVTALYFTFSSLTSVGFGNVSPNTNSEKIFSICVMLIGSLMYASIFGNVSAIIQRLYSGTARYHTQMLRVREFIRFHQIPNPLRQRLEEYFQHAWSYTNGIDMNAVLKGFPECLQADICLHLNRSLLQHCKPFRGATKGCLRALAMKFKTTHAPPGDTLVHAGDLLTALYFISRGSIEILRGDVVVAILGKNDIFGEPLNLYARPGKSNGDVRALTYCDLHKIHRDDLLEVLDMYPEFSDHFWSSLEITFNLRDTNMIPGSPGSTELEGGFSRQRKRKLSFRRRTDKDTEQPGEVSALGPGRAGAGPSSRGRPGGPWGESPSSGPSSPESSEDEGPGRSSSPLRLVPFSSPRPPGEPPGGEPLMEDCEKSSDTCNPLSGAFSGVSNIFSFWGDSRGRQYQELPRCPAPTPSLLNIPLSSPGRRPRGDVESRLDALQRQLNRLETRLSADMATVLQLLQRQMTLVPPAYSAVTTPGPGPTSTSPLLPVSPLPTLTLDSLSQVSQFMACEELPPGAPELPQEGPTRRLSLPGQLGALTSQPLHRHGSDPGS

Q: Which “hERG current change (%, negative = inhibition) at 1uM” value does the source give for O=S(=O)(c1ccccc1)N(CC(O)COc1ccccc1)c1ccccc1 (centres unmarked) here?
A: The value was 7.47%.

Q: Which “hERG current change (%, negative = inhibition) at 1uM” value does the source give for CCC(C)N(C)C(=O)c1cc2ccccc2c(-c2ccccc2Cl)n1 (centres unmarked) here?
A: Its value is -5.29%.

Q: How did the “hERG current change (%, negative = inhibition) at 1uM” value turn out when Cc1c(C(=O)N2CCN(c3ccc(F)cc3)CC2)sc2nc(-c3ccccc3)cn12 was run?
A: The value was -2.42%.

Q: Which “hERG current change (%, negative = inhibition) at 1uM” value does the source give for CCN1CCc2nc3ccccc3c(C(=O)Nc3ccc(C#N)cc3)c2C1 here?
A: Its value is -65.8%.

Q: COCCCNC(=O)c1ccc2nc(Cc3ccc(OC)cc3)oc2c1 was tested. Which “hERG current change (%, negative = inhibition) at 1uM” value did it give?
A: The value was 10.8%.

Q: O=C(NCCN1CCN(c2ccc([N+](=O)[O-])cc2)CC1)NCc1ccccc1 was tested. Which “hERG current change (%, negative = inhibition) at 1uM” value did it give?
A: Its value is -20.2%.

Q: For CCS(=O)(=O)NCc1cn2c(C)csc2n1, which “hERG current change (%, negative = inhibition) at 1uM” value is on record?
A: The value was 0.136%.

Q: With O=S(=O)(c1ccc(Cl)cc1)N1CCN(C2CCN(Cc3ccccc3)CC2)CC1 as the molecule, how does the “hERG current change (%, negative = inhibition) at 1uM” value read?
A: Its value is -59%.

Q: With O=C(CN1CCN(C(=O)c2ccccc2)CC1)Nc1ccccc1 as the molecule, how does the “hERG current change (%, negative = inhibition) at 1uM” value read?
A: The value was 3.18%.

Q: Which “hERG current change (%, negative = inhibition) at 1uM” value does the source give for O=c1ccc(-c2n[nH]c(=S)n2-c2ccc(F)c(Cl)c2)n[nH]1 here?
A: Its value is 14.8%.

Q: How did the “hERG current change (%, negative = inhibition) at 1uM” value turn out when O=C(CN1CCCCC1)NCC(=O)Nc1ccc(Br)cc1C(=O)c1ccccc1 was run?
A: Its value is -77.2%.

Q: How did the “hERG current change (%, negative = inhibition) at 1uM” value turn out when O=C1NN(c2ccc(Cl)c(Cl)c2)C(=O)/C1=C/c1ccc(-c2ccccc2C(=O)O)o1 was run?
A: The value was 13%.

Q: For O=c1cc(CN2CCN(S(=O)(=O)/C=C/c3ccccc3)CC2)c2ccc(O)cc2o1, which “hERG current change (%, negative = inhibition) at 1uM” value is on record?
A: Its value is -29.8%.

Q: How did the “hERG current change (%, negative = inhibition) at 1uM” value turn out when CO/N=C/c1ccc(N2CCN(C(=O)c3ccc(Cl)cc3Cl)CC2)c([N+](=O)[O-])c1 was run?
A: Its value is -18.5%.

Q: For CCCCN(C)Cc1c(C)[nH]c2ccccc2c1=O, which “hERG current change (%, negative = inhibition) at 1uM” value is on record?
A: Its value is -8.8%.

Q: For COc1ccc(S(=O)(=O)N2CCC(C(=O)NCCc3ccccc3)CC2)cc1, which “hERG current change (%, negative = inhibition) at 1uM” value is on record?
A: The value was 9.96%.

Q: CC1(C)C(=O)N(CCN2CCC(C(=O)c3ccc(F)cc3)CC2)c2ccccc21.Cl was tested. Which “hERG current change (%, negative = inhibition) at 1uM” value did it give?
A: Its value is -60.8%.

Q: How did the “hERG current change (%, negative = inhibition) at 1uM” value turn out when CCc1ccc2oc(C(=O)N3CCN(c4ccccc4OC)CC3)cc(=O)c2c1 was run?
A: Its value is -57.4%.

Q: How did the “hERG current change (%, negative = inhibition) at 1uM” value turn out when O=C(O)CC(NC(=O)C12CC3CC(CC(C3)C1)C2)c1cc([N+](=O)[O-])ccc1Cl (centres unmarked) was run?
A: Its value is 2.33%.

Q: How did the “hERG current change (%, negative = inhibition) at 1uM” value turn out when CCOC(=O)C1(CCOc2ccccc2)CCN(Cc2cnc(C)s2)CC1 was run?
A: Its value is -18.8%.

Q: With CCC(=O)N(CCCN(C)C)c1nc(-c2cc(OC)ccc2OC)cs1.Cl as the molecule, how does the “hERG current change (%, negative = inhibition) at 1uM” value read?
A: Its value is -8.76%.

Q: Which “hERG current change (%, negative = inhibition) at 1uM” value does the source give for CC(C)C(=O)Nc1ccc(NC(=O)c2ccccn2)cn1 here?
A: The value was 12.6%.

Q: Which “hERG current change (%, negative = inhibition) at 1uM” value does the source give for O=C(OCC(=O)N1CCCCC1)c1cccc(NS(=O)(=O)c2ccccc2)c1 here?
A: Its value is 12.4%.

Q: For C=CCOc1ccccc1CN1CCSCC1, which “hERG current change (%, negative = inhibition) at 1uM” value is on record?
A: The value was -1.02%.

Q: With Cc1cc(N2CCCC2)ccc1NC(=O)CN1C(=O)NC(C)(c2ccccc2)C1=O (centres unmarked) as the molecule, how does the “hERG current change (%, negative = inhibition) at 1uM” value read?
A: Its value is 16%.

Q: With O=C(NCc1ccc(F)cc1)c1c2c(nc3ccccc13)CCN(Cc1ccccc1)C2 as the molecule, how does the “hERG current change (%, negative = inhibition) at 1uM” value read?
A: The value was 0.811%.

Q: With COc1cc(OC)c2nc(C)c3c(c2c1)N(c1ccc(O)cc1)CC3 as the molecule, how does the “hERG current change (%, negative = inhibition) at 1uM” value read?
A: Its value is -57.2%.

Q: With CCCN1CCC(=O)N([C@H](CSc2ccccc2)CC(C)C)CC1 as the molecule, how does the “hERG current change (%, negative = inhibition) at 1uM” value read?
A: Its value is -31.8%.

Q: CCN1CCN(c2cc(C)c3cc(NC(=S)N(CC)CC)ccc3n2)CC1 was tested. Which “hERG current change (%, negative = inhibition) at 1uM” value did it give?
A: Its value is -8.83%.

Q: For CCCN1CCN(S(=O)(=O)c2c(C)[nH]c(C)c2C(=O)N2CCCCC2)CC1, which “hERG current change (%, negative = inhibition) at 1uM” value is on record?
A: Its value is -0.989%.

Q: Cc1c(S(=O)(=O)N2CCN(c3cccc(Cl)c3)CC2)c(=O)n(C)c(=O)n1C was tested. Which “hERG current change (%, negative = inhibition) at 1uM” value did it give?
A: The value was 5.16%.

Q: For O=C(Nc1c(C(=O)N2CCN(c3ccccn3)CC2)oc2ccccc12)c1cccc([N+](=O)[O-])c1, which “hERG current change (%, negative = inhibition) at 1uM” value is on record?
A: The value was 7.86%.

Q: With O=C(CSc1nc2ccccc2c(=O)n1CC1CCCO1)NCCc1ccccc1 (centres unmarked) as the molecule, how does the “hERG current change (%, negative = inhibition) at 1uM” value read?
A: Its value is 19.6%.

Q: With Cc1cc(C)nc(NS(=O)(=O)c2ccc(Br)cc2)n1 as the molecule, how does the “hERG current change (%, negative = inhibition) at 1uM” value read?
A: Its value is 21.2%.

Q: With O=c1c2ccccc2[nH]c(=S)n1CCCN1CCC(Cc2ccccc2)CC1 as the molecule, how does the “hERG current change (%, negative = inhibition) at 1uM” value read?
A: The value was -52%.

Q: Which “hERG current change (%, negative = inhibition) at 1uM” value does the source give for COC(=O)C(C)Sc1nc2c(c(=O)[nH]c(=O)n2C)n1CCC(C)C (centres unmarked) here?
A: The value was 4.51%.

Q: Which “hERG current change (%, negative = inhibition) at 1uM” value does the source give for Cc1[nH]c2ccccc2c1/C=C/c1nc2ccccc2c(=O)n1-c1ccc([N+](=O)[O-])cc1 here?
A: Its value is -1.09%.

Q: Which “hERG current change (%, negative = inhibition) at 1uM” value does the source give for CCCCN(C)CCCNC(=O)c1cc(-c2cccnc2)nc2ccccc12 here?
A: The value was -20.2%.

Q: Which “hERG current change (%, negative = inhibition) at 1uM” value does the source give for CN(C)CCSCc1nnc2n1-c1ccc(Cl)cc1C(c1ccccc1Cl)=NC2.c1ccccc1 here?
A: Its value is -51.9%.

Q: Which “hERG current change (%, negative = inhibition) at 1uM” value does the source give for O=C(Cc1csc(-c2ccccc2)n1)NCc1ccc(F)cc1 here?
A: Its value is 4.14%.

Q: With CCN1CCN(c2ncnc3sc(C(=O)Nc4ccccc4F)c(C)c23)CC1 as the molecule, how does the “hERG current change (%, negative = inhibition) at 1uM” value read?
A: The value was -50.9%.

Q: Which “hERG current change (%, negative = inhibition) at 1uM” value does the source give for CCOc1ccc(CN2CCCC(CNC(=O)c3ccc(F)cc3)C2)cc1CO (centres unmarked) here?
A: The value was -50.5%.

Q: How did the “hERG current change (%, negative = inhibition) at 1uM” value turn out when N/C(Cc1ccccc1Sc1ccccc1)=N\O.O=C(O)/C=C\C(=O)O was run?
A: The value was 4.44%.

Q: How did the “hERG current change (%, negative = inhibition) at 1uM” value turn out when c1cc2c(cc1C1CCCCC1)c1c3n2CCN=C3CCC1 was run?
A: Its value is 11.4%.

Q: CCC1C(=O)CC(c2ccc([N+](=O)[O-])cc2)NC1c1ccc([N+](=O)[O-])cc1 (centres unmarked) was tested. Which “hERG current change (%, negative = inhibition) at 1uM” value did it give?
A: The value was -69.7%.

Q: For Cc1ccccc1Nc1nc(N)nc(CSc2nc3ccccc3c(=O)n2C)n1, which “hERG current change (%, negative = inhibition) at 1uM” value is on record?
A: The value was 9.44%.

Q: With CCOP(=O)(OCC)/C(C#N)=C/c1ccc([N+](=O)[O-])cc1 as the molecule, how does the “hERG current change (%, negative = inhibition) at 1uM” value read?
A: Its value is -4.07%.

Q: With CCn1c(SCC(=O)Nc2cc(NC(C)=O)ccc2OC)nnc1-c1cccnc1 as the molecule, how does the “hERG current change (%, negative = inhibition) at 1uM” value read?
A: The value was 7.42%.

Q: With O=C(NC1CCCCCC1)c1cc2c(=O)n3ccccc3nc2s1 as the molecule, how does the “hERG current change (%, negative = inhibition) at 1uM” value read?
A: Its value is 8.59%.

Q: With COc1ccc(F)c(CN2CCC(CO)(Cc3cccc(C(F)(F)F)c3)CC2)c1 as the molecule, how does the “hERG current change (%, negative = inhibition) at 1uM” value read?
A: The value was -1.43%.

Q: Cc1cc(=O)[nH]c(N/N=C/c2cccc([N+](=O)[O-])c2)n1 was tested. Which “hERG current change (%, negative = inhibition) at 1uM” value did it give?
A: The value was 9.49%.

Q: Which “hERG current change (%, negative = inhibition) at 1uM” value does the source give for CCOC(=O)C1(Cc2ccccc2)CCN(Cc2cccc(OC)c2O)CC1 here?
A: The value was -31%.

Q: How did the “hERG current change (%, negative = inhibition) at 1uM” value turn out when C=CCn1c(=N)c(C(=O)NCCCOC)cc2c(=O)n3cccc(C)c3nc21 was run?
A: The value was -64.2%.

Q: How did the “hERG current change (%, negative = inhibition) at 1uM” value turn out when Cl.c1ccc2c(NCC3CCCO3)nc(N3CCCCC3)nc2c1 (centres unmarked) was run?
A: Its value is -49.3%.

Q: How did the “hERG current change (%, negative = inhibition) at 1uM” value turn out when COc1ccc(-c2[nH]ncc2CN2CCC(N3CCSCC3)CC2)cc1F was run?
A: The value was 3.77%.

Q: Cc1csc(NC(=O)CSc2nnc(-c3ccoc3C)n2Cc2ccco2)n1 was tested. Which “hERG current change (%, negative = inhibition) at 1uM” value did it give?
A: Its value is -78.4%.
